Data from PubChem BioAssay (NCI).
Values joined by “and” are separate entries in the source; they are usually repeats but may differ in a detail not shown here. Equal values may be shown once. Compounds without any hit were thinned out: in the full panel of roughly 79,000, 15% have a hit. Where a structure was tested more than once in an assay, its records may differ in their call. Active and inactive are the calls of the source. Cut-off read from the data, not from the text of the source: active = growth inhibition above about 70%; inactive = the rest.

Tests used:
[1] = NCI Yeast Anticancer Drug Screen. Data for the rad52 strain (AID 147);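 note: 0% = growth of vehicle-treated control cultures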; conditions: S. cerevisiae rad52 mutant growth inhibition, stronger effect = higher value
Outline: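 Inhibition of yeast growth, referenced to vehicle controls, was the measured output for a strain with defective DNA damage repair.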

[2] = NCI Yeast Anticancer Drug Screen. Data for the wt1 strain (AID 149);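 note: 0% = growth of vehicle-treated wt1 cultures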; conditions: S. cerevisiae wt1 strain (SPY 50644) growth inhibition, stronger effect = higher value
Outline: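 Using yeast strain wt1, compound-induced growth inhibition was determined against vehicle-treated cultures.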

[3] = NCI Yeast Anticancer Drug Screen. Data for the rad50EPP+ strain (AID 151);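 note: 0% = growth of vehicle-treated control cultures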; conditions: S. cerevisiae rad50 mutant strain, stronger effect = higher value
Outline: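 Genetically defined yeast (rad50EPP+, DNA damage repair alteration) is grown with compound, and inhibition of growth is expressed relative to vehicle-treated controls.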

[4] = NCI Yeast Anticancer Drug Screen. Data for the mgt1 strain (AID 153); conditions: S. cerevisiae mgt1 mutant growth inhibition, stronger effect = higher value
Outline: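 In the mgt1 strain, test compounds were added and growth inhibition was determined relative to vehicle-treated controls.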

[5] = NCI Yeast Anticancer Drug Screen. Data for the rad50 strain (AID 155);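 note: 0% = growth of vehicle-only cultures of the same strain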; conditions: S. cerevisiae rad50 strain growth inhibition, stronger effect = higher value
Outline: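 Relative growth inhibition (compound vs vehicle) was measured in yeast with a defined repair-gene alteration.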

[6] = NCI Yeast Anticancer Drug Screen. Data for the mec2-1 strain (AID 157); conditions: S. cerevisiae mec2-1 strain, stronger effect = higher value
Outline: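 Each compound was tested on mec2-1 yeast, a strain altered in DNA damage repair or cell cycle control. Growth inhibition is reported relative to vehicle.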

[7] = NCI Yeast Anticancer Drug Screen. Data for the rad14 strain (AID 159);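 note: 0% = growth of vehicle-treated control cultures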; conditions: S. cerevisiae rad14 strain growth inhibition, stronger effect = higher value
Outline: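 Screen for anticancer potential: a yeast strain altered in DNA damage repair is grown with compound, and reduced growth is quantified against vehicle controls.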

[8] = NCI Yeast Anticancer Drug Screen. Data for the sgs1 mgt1 strain (AID 161);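 note: 0% = growth of cultures given vehicle only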; conditions: S. cerevisiae sgs1 mgt1 strain, stronger effect = higher value
Outline: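 Inhibition of yeast growth, normalised to vehicle-treated controls, is reported for a strain bearing genetic alterations in DNA damage repair.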

[9] = NCI Yeast Anticancer Drug Screen. Data for the CLN2oe strain (AID 163);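 note: 0% = growth of vehicle-only control cultures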; conditions: S. cerevisiae CLN2oe strain, stronger effect = higher value
Outline: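 First, the altered yeast strain was treated with each compound; second, its growth was measured; finally, inhibition was derived by comparison with vehicle controls.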

[10] = NCI Yeast Anticancer Drug Screen. Data for the cln2 rad14 strain (AID 165);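 note: 0% = growth equal to vehicle treated cultures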; conditions: S. cerevisiae cln2 rad14 strain, stronger effect = higher value
Outline: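 Test compounds were added to cln2 rad14 yeast cultures; inhibition of growth was then determined by comparison with vehicle treatment.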

[11] = NCI Yeast Anticancer Drug Screen. Data for the bub3 strain (AID 167); conditions: S. cerevisiae bub3 mutant strain, stronger effect = higher value
Outline: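 Screening used yeast with an engineered genetic alteration affecting cell cycle control. Compound-exposed cultures were compared with vehicle cultures, and reduced growth was taken as inhibition.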

[12] = NCI Yeast Anticancer Drug Screen. Data for the mlh1 strain (AID 171);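 note: 0% = growth of vehicle-treated control cultures of the same strain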; conditions: S. cerevisiae mlh1 strain growth inhibition, stronger effect = higher value
Outline: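 Inhibition values reflect reduced yeast growth in the presence of compound, referenced to vehicle controls, using a strain chosen for its alteration in DNA repair or cell cycle control.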

[13] = NCI Yeast Anticancer Drug Screen. Data for the sgs1 strain (AID 173);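 note: 0% = growth of vehicle-only control cultures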; conditions: S. cerevisiae sgs1 mutant, stronger effect = higher value
Outline: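 Vehicle-treated cultures served as reference for growth inhibition of a yeast strain altered in DNA damage repair or cell cycle control after compound exposure.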

[14] = NCI Yeast Anticancer Drug Screen. Data for the mlh1 rad18 strain (AID 175); conditions: S. cerevisiae mlh1 rad18 strain growth inhibition, stronger effect = higher value
Outline: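 Inhibition values reflect reduced growth of mutant yeast versus vehicle-treated controls following compound exposure; the mutations affect DNA damage repair.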

[15] = NCI Yeast Anticancer Drug Screen. Data for the rad18 strain (AID 177); conditions: S. cerevisiae rad18 mutant growth inhibition, stronger effect = higher value
Outline: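 Steps: expose repair-mutant yeast to compound; measure growth; express as inhibition relative to vehicle control.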

[16] = at 5.0 µM (retest, dose inferred, filed as 0.5)
[17] = at 50.0 µM (retest, dose inferred, filed as 5.0)

Measured: growth inhibition

O=C(O)C1C2C=CC(C2)C1c1ccccc1 (stereo not drawn)
30.1% (inactive) and 95.9% (active): [11]; at 50.0 µM
inactive: [1]; at 1.2 µM -1% | [1]; at 3.7 µM 0% | [1]; at 11.0 µM -2% | [1]; at 33.0 µM -3% | [1]; at 100.0 µM 5% | [2]; at 1.2 µM -3% | [2]; at 3.7 µM -1% | [2]; at 11.0 µM -3% | [2]; at 33.0 µM -9% | [2]; at 100.0 µM 1% | [3]; at 1.2 µM -6% | [3]; at 3.7 µM -8% | [3]; at 11.0 µM -6% | [3]; at 33.0 µM -5% | [3]; at 100.0 µM 0% | [4]; at 1.2 µM -1% | [4]; at 3.7 µM -1% | [4]; at 11.0 µM -4% | [4]; at 33.0 µM -5% | [4]; at 100.0 µM 2% | [5]; at 1.2 µM -1% | [5]; at 3.7 µM 26% | [5]; [16] -1% | [5]; at 11.0 µM 1% | [5]; at 33.0 µM 0% | [5]; [17] 4% | [5]; at 50.0 µM 10.9% and 4.35% | [5]; at 100.0 µM 17% | [6]; at 1.2 µM 0% | [6]; at 3.7 µM 0% | [6]; [16] -1% | [6]; at 11.0 µM 0% | [6]; at 33.0 µM -1% | [6]; [17] 3% | [6]; at 50.0 µM 1.4% and 9.7% | [6]; at 100.0 µM 9% | [7]; at 1.2 µM -5% | [7]; at 3.7 µM -7% | [7]; at 11.0 µM -10% | [7]; at 33.0 µM -11% | [7]; at 100.0 µM -4% | [8]; [16] -3% | [8]; [17] 3% | [8]; at 50.0 µM 7% and -6.6% | [9]; at 1.2 µM -4% | [9]; at 3.7 µM -10% | [9]; at 11.0 µM -4% | [9]; at 33.0 µM -6% | [9]; at 100.0 µM 5% | [10]; [16] -5% | [10]; [17] -5% | [10]; at 50.0 µM -0.2% and 0.6% | [11]; at 1.2 µM 6% | [11]; at 3.7 µM 20% | [11]; [16] 34% | [11]; at 11.0 µM 45% | [12]; at 1.2 µM -1% | [12]; at 3.7 µM 0% | [12]; at 11.0 µM 1% | [12]; at 33.0 µM 0% | [12]; at 100.0 µM 11% | [13]; at 1.2 µM -5% | [13]; at 3.7 µM -5% | [13]; at 11.0 µM -5% | [13]; at 33.0 µM 6% | [13]; at 100.0 µM 40% | [14]; [16] -3% | [14]; [17] 5% | [14]; at 50.0 µM 10.6% and 6.5% | [15]; at 1.2 µM -1% | [15]; at 3.7 µM -3% | [15]; at 11.0 µM -2% | [15]; at 33.0 µM 10% | [15]; at 100.0 µM 60%
active: [11]; at 33.0 µM 73% | [11]; [17] 93% | [11]; at 100.0 µM 85%
